Test systems include SR leukemia; RPMI-8226 leukemia; OVCAR-8 ovarian; OVCAR-4 ovarian; SK-OV-3 ovarian; IGROV1 ovarian; OVCAR-3 ovarian; HS 578T breast; NCI/ADR-RES ovarian; T-47D breast; BT-549 breast; MDA-MB-435 melanoma; SW-620 colon; MCF7 breast; HCT-116 colon; HCC-2998 colon; KM12 colon; OVCAR-5 ovarian.
Holding throughout (assay): NCI-60 one-dose screen, 48 h (100 = growth as untreated, 0 = no growth, -100 = all killed)
What all share (conditions): 10 µM unless noted

About 83,000 compounds went through this panel and 20% of them were active in at least one assay; those are over-represented in the sample as a whole.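 Interpretation: 100, growth as untreated; towards 0, rising growth inhibition; 0, no net growth; 0 to -100, cell death. Compounds scoring below 10 were considered active.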 A number with no mark means an inactive call. Active and inactive are the calls of the source.

As to `O=C1/C(=C/c2ccccc2[N+](=O)[O-])COc2ccc(O)cc21`, the growth was 22.2% with SR leukemia; 3.29% (active) with RPMI-8226 leukemia; 6.3% (active) in the experiment on OVCAR-8 ovarian; 15.6% with OVCAR-4 ovarian; 77.7% in the experiment on SK-OV-3 ovarian; -0.209% (active) with IGROV1 ovarian. In addition, the growth in the experiment with OVCAR-3 ovarian was 7.73% (active); with HS 578T breast, 5.1% (active); in the experiment with NCI/ADR-RES ovarian it was 2.55% (active); in the experiment on T-47D breast, 18%; in the experiment with BT-549 breast, 26.7%; in the experiment with MDA-MB-435 melanoma it was -34.2% (active). Besides, the growth was -57.8% (active) in the experiment with SW-620 colon; 10.9% with MCF7 breast; -13.8% (active) in the experiment with HCT-116 colon; 29% with HCC-2998 colon; 25.4% in the experiment with KM12 colon.

Regarding `COc1ccccc1-n1c(-c2cc(O)ccc2C)cn2c3c(=O)[nH]c(=O)n(C)c3nc12`, the growth was 86.2% in the experiment with SR leukemia; 90.7% with RPMI-8226 leukemia; 66.5% in the experiment on OVCAR-8 ovarian; 95.3% with OVCAR-5 ovarian; 98.2% with OVCAR-4 ovarian; 65.3% in the experiment with OVCAR-3 ovarian. Moreover, the growth with HS 578T breast was 20.4%; in the experiment on NCI/ADR-RES ovarian, 101%; in the experiment on T-47D breast, 87.8%; in the experiment on BT-549 breast, 100%; in the experiment on MDA-MB-435 melanoma it was 104%; with SW-620 colon, 106%. The growth in the experiment with MCF7 breast is 84.1%; with HCT-116 colon, 86.5%; with HCC-2998 colon, 98.6%; in the experiment on KM12 colon, 108%.

Consider `COc1ccc(C(c2cc(OC)c(OC)c(OC)c2)N2CCN(Cc3ccccc3)CC2)cc1` (stereo not given), for which the growth in the experiment with SR leukemia is 16.1%; in the experiment on RPMI-8226 leukemia, 84.1%; in the experiment with OVCAR-8 ovarian, 92.6%; in the experiment on OVCAR-4 ovarian it was 97%; in the experiment on SK-OV-3 ovarian it was 66.2%; in the experiment on IGROV1 ovarian, 63%. Further, the growth was 69% with OVCAR-3 ovarian; 59.1% in the experiment with HS 578T breast; 61.6% with NCI/ADR-RES ovarian; 75.1% in the experiment on T-47D breast; 92.4% in the experiment with BT-549 breast; -32.2% (active) in the experiment on MDA-MB-435 melanoma. Moreover, the growth with SW-620 colon is 43.6%; in the experiment with MCF7 breast, 47.7%; in the experiment on HCT-116 colon, 56.7%; in the experiment on HCC-2998 colon it was 91.9%; in the experiment with KM12 colon it was 40.6%.

Take `Cc1cccc(-n2c(C)nc3ccc(N4CCCNC4=O)cc3c2=O)c1`: the growth with SR leukemia is 98%; in the experiment with RPMI-8226 leukemia it was 104%; with OVCAR-8 ovarian it was 99.5%; in the experiment on OVCAR-4 ovarian, 99.3%; in the experiment on SK-OV-3 ovarian, 114%; in the experiment on IGROV1 ovarian, 111%. Also, the growth was 107% with OVCAR-3 ovarian; 111% in the experiment on HS 578T breast; 103% with NCI/ADR-RES ovarian; 103% in the experiment on T-47D breast; 108% in the experiment on BT-549 breast; 104% in the experiment on MDA-MB-435 melanoma. Moreover, the growth in the experiment with SW-620 colon is 104%; in the experiment with MCF7 breast it was 97.8%; in the experiment on HCT-116 colon, 102%; in the experiment on HCC-2998 colon it was 109%; with KM12 colon, 111%.

Turning to `CC1(C)CC[C@]2(C(=O)O)CC[C@]3(C)C(=CC[C@@H]4[C@@]5(C)C[C@@H](Cc6cn([C@@H]7O[C@H](CO)[C@@H](O)[C@H](O)[C@H]7O)nn6)[C@H](O)C(C)(C)[C@@H]5CC[C@]43C)[C@@H]2C1`, the growth in the experiment on SR leukemia is 94.7%; in the experiment on RPMI-8226 leukemia, 103%; in the experiment on OVCAR-8 ovarian it was 98.7%; with OVCAR-4 ovarian, 96.6%; in the experiment with IGROV1 ovarian, 108%; in the experiment on OVCAR-3 ovarian, 104%. The growth with HS 578T breast was 96.8%; with NCI/ADR-RES ovarian, 105%; in the experiment with T-47D breast it was 94.2%; in the experiment with BT-549 breast it was 101%; with MDA-MB-435 melanoma, 104%; in the experiment on SW-620 colon it was 102%. The growth was 91.4% in the experiment with MCF7 breast, 96.4% with HCT-116 colon, 104% in the experiment with HCC-2998 colon and 104% in the experiment on KM12 colon.

In the case of `CCOC(=O)c1c(C)nn(CC(O)c2ccccc2)c1NC(=O)Nc1cccc(F)c1` (stereo not given), the growth in the experiment with SR leukemia is 93%; with RPMI-8226 leukemia, 80.8%; in the experiment with OVCAR-8 ovarian, 93.1%; with OVCAR-4 ovarian, 83.6%; in the experiment on SK-OV-3 ovarian, 85.2%; in the experiment with IGROV1 ovarian, 90%. In addition, the growth was 95.6% with OVCAR-3 ovarian; 71.4% in the experiment with HS 578T breast; 90.9% with NCI/ADR-RES ovarian; 81.8% with T-47D breast; 96.4% with BT-549 breast; 86.8% in the experiment on MDA-MB-435 melanoma. The growth was 82.7% in the experiment on SW-620 colon; 81.4% with MCF7 breast; 84% in the experiment with HCT-116 colon; 94.6% in the experiment with HCC-2998 colon; 82.9% in the experiment with KM12 colon.

On to `COC(=O)c1ccc2c(c1)c1c(C)c3ccncc3c(C)c1n2C`, for which the growth was -5.73% (active) in the experiment on SR leukemia; 26.8% in the experiment with RPMI-8226 leukemia; 28.8% in the experiment with OVCAR-8 ovarian; 22% in the experiment on OVCAR-4 ovarian; 40% in the experiment on SK-OV-3 ovarian; 24% in the experiment on IGROV1 ovarian. The growth with OVCAR-3 ovarian is 39.5%; in the experiment on HS 578T breast, 35.6%; with NCI/ADR-RES ovarian, 29.3%; in the experiment with T-47D breast, 29.7%; in the experiment on MDA-MB-435 melanoma it was 28.3%; in the experiment with SW-620 colon, 21%. Besides, the growth in the experiment on MCF7 breast was 8.59% (active); in the experiment on HCT-116 colon, 10.9%; with HCC-2998 colon it was 61.5%; with KM12 colon, 23.2%.

Consider `O=c1ccc2nc(C(F)(F)F)nn(-c3ccccc3)c-2c1`, for which the growth is -11.3% (active) with SR leukemia; 45.8% in the experiment with RPMI-8226 leukemia; 73.1% with OVCAR-8 ovarian; 79.8% in the experiment on OVCAR-4 ovarian; 79.3% with SK-OV-3 ovarian; 71.7% in the experiment on IGROV1 ovarian. Besides, the growth with OVCAR-3 ovarian was -26.1% (active); with HS 578T breast, 74%; in the experiment on NCI/ADR-RES ovarian, 84%; in the experiment on T-47D breast, -40.8% (active); in the experiment with BT-549 breast, 69.2%; with MDA-MB-435 melanoma, 62.3%. The growth was -63.3% (active) in the experiment on SW-620 colon; -49.3% (active) in the experiment with MCF7 breast; 35.2% in the experiment on HCT-116 colon; 102% in the experiment on HCC-2998 colon; 96.8% in the experiment on KM12 colon.

For the molecule `CCOC(=O)c1ccc2c(c1)c1c(C)c3ccncc3c(C)c1n2C`, the growth is 26.8% in the experiment on SR leukemia; -1.7% (active) with RPMI-8226 leukemia; 3.64% (active) in the experiment with OVCAR-8 ovarian; -12.8% (active) in the experiment with OVCAR-4 ovarian; 0.282% (active) with SK-OV-3 ovarian; -25.5% (active) in the experiment with IGROV1 ovarian. Also, the growth was -20.4% (active) in the experiment on OVCAR-3 ovarian; -4.98% (active) in the experiment with HS 578T breast; -12.5% (active) in the experiment on NCI/ADR-RES ovarian; -3.13% (active) with T-47D breast; 21.1% with BT-549 breast; 3.03% (active) with MDA-MB-435 melanoma. Besides, the growth is 0.329% (active) with SW-620 colon; 1.8% (active) in the experiment with MCF7 breast; 0.263% (active) with HCT-116 colon; 4.25% (active) with HCC-2998 colon; 0.78% (active) in the experiment on KM12 colon.

These data come from PubChem BioAssay (NCI).
